Screening data deposited in PubChem by National Center for Advancing Translational Sciences (NCATS).
HT1080-NT tox: kills 2HG-producing HT-1080-NT fibrosarcoma cells; HT-1080-NT fibrosarcoma viability, CellTiter-Glo ATP luminescence, 48 h; Potency, µM (series often up to 46.1 µM), inactives show at the top dose activity, negative = less viability, hits mostly cytotoxic; hit rate 1.6% among 360,000; AID 686970;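 note: NT is the 2HG producing partner of a matched IDH1 knockdown line; 0% = DMSO-treated cells and -100% = media-only wells without cells; nearly all actives have a fitted effect of over 55% in size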
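Toxicity toward the 2HG-producing NT line was scored as %Activity, normalised to DMSO and no-cell wells, from CellTiter-Glo luminescence after 48 hours' treatment.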
HepG2 tox: HepG2 cytotoxicity, counter-screen for TGF-b inhibitors. hit rate 0.76% among 410,000. AID 588856. HepG2 CAGA-GFP viability, ATP luminescence, 18 h. Potency, µM (doses to about 46.1 µM), for inactives: top-dose activity change, negative = cytotoxicity, most hits filed as cytotoxic
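HepG2 CAGA-GFP cells (1000/well, DMEM with 1% FBS) received compound, then TGF-beta at 500 pg/mL final, and were incubated 18 hours at 37 degrees C. Viability was read by CellTiter-Glo luminescence. Media-only wells were set as complete cell-killing and DMSO as no toxicity.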
ATXN viability: viability counter-screen for ATXN expression inhibitors. S2 cells (HEK-293 line with an ATXN2-luciferase reporter) viability, CellTiter-Fluor protease fluorescence, 24 h. Potency, µM (highest dose often 56.7 µM), usual class: cytotoxic. hit rate 0.49% among 400,000. AID 651635; note: nearly all actives have a fitted effect of over 40% in size
HT1080 IDH1KD tx: toxicity to HT-1080 IDH1 knockdown cells (counter line); HT-1080 IDH1 knockdown viability, ATP luminescence, 48 h; hit rate 2% among 360,000; Potency, µM (top dose mostly 46.1 µM), for inactives: top-dose activity, negative = toxicity, hits mostly cytotoxic; AID 686971;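 note: 0% = DMSO wells and -100% = cell-free medium wells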
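% activity derives from luminescence (CellTiter-Glo), normalised to DMSO and no-cell wells. HT-1080-IDH1KD cells, 750/well, had 48 h compound exposure at 37 °C.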
ATXN2 expr inh: ATXN2 expression inhibition; HEK-293 ATXN2-luciferase reporter, luminescence, 24 h; Potency, µM (titrated, usually from 57 µM), for the others: at the highest dose activity change, negative = inhibition, most hits filed as inhibitors; hit rate 0.72% among 360,000; AID 1745845; note: % is set by controls: 0 for no effect and ±100 for the full control effect; nearly all actives have a fitted effect of over 55% in size
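qHTS (up to 57 uM final) was run with 24 h compound exposure of reporter cells at 37 °C. Each well was multiplexed: SteadyGlo luminescence measured ATXN2-luciferase expression after a fluorogenic Gly-Phe-AFC viability readout (25 uM final).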
TGFb SMAD3 inh: inhibitors of TGF-b signaling | hit rate 1.2% among 410,000 | Potency, µM (highest dose often 46.1 µM), for inactives: top-dose activity, negative = inhibition, hits mostly inhibitors | HepG2 CAGA-GFP TGF-b/SMAD3 reporter, GFP fluorescence, 18 h; TGF-beta stimulated, 500 pg/mL final; note: % is set by controls: 0 for no effect and ±100 for the full control effect; nearly all actives have a fitted effect of over 65% in size
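Smad-responsive CAGA-GFP expression was quantified in HEPG2 cells exposed to compounds and 500 pg/mL final TGF-beta for 18 h at 37 degrees C; unstimulated wells defined full inhibition.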
An asterisk follows results filed as active; i = inactive; u = inconclusive; x = no result given; [ ] = another dose, or the depositor's remark. Compounds with a hit are over-represented: about 3.8% of the library has one in this group of screens. Calls come from the whole dose curve; as a rule, active = well fitted curve in the direction sought with a large enough effect; inconclusive = small, poorly fitted or top-dose-only effect, or another doubt; inactive = no such curve, though single readings can be large; an effect the other way counts as inactive or inconclusive. Potency is the fitted concentration of half-maximal effect.

SMILES | HT1080-NT tox | HepG2 tox | ATXN viability | HT1080 IDH1KD tx | ATXN2 expr inh | TGFb SMAD3 inh
CNC(=O)Cn1cc(S(=O)(=O)Cc2ccccc2F)c2ccccc21 | x | -5% | x | x | x | 0%
CC(=NNC(=O)c1cc(C)nc2ccccc12)c1ccc(N2CCOCC2)cc1 | u | -1% | i | u | -24% | 0%
Cc1ccc(CNS(=O)(=O)c2c(C(=O)N3CCC(C)CC3)c(C)n(C)c2C)cc1 | x | 2% | x | x | x | 5%
Cc1ccc(Nc2nc(-c3c(C)nc4ncccn34)cs2)cc1 | 0.18µM* | -19% | u | u | 13% | u
COC(=O)Nc1ccc(S(=O)(=O)N2c3ccccc3CCC2C)cc1 (stereo not drawn) | 2.8µM* | -16% | i | u | u | u
CC(=O)O[C@H]1C(=O)[C@]2(C)[C@H]([C@H](OC(=O)c3ccccc3)[C@]3(O)C[C@H](OC(=O)[C@H](O)[C@@H](NC(=O)c4ccccc4)c4ccccc4)C(C)=C1C3(C)C)[C@]1(OC(C)=O)CO[C@@H]1C[C@@H]2O | u | 1% | u | 0.015µM* | -24% | u
COc1cccc(CNC(=O)c2c(OC)cc(=O)n3c2CCN(C(=O)C2CC=CCC2)CC3)c1 (stereo not drawn) | x | x | i | x | x | x
C[C@@H]1CC=C[C@H]2[C@H]1C(=O)N(Cc1ccccc1)[C@H]2c1ccc2ccccc2c1 | -25% | -22% | i | u | -12% | u
CCOc1ccc2nc3cc(N=Nc4ccc(N)nc4N)ccc3c(N)c2c1 | 8% | 14µM* | x | 19% | u | u
CCC(C(=O)O)C1CCC(C)C(C(C)C(O)C(C)C(=O)C(CC)C2OC3(C=CC(O)[C@@]4(CC[C@](C)(C5CC[C@@](O)(CC)C(C)O5)O4)O3)C(C)CC2C)O1 (stereo partly drawn) | x | x | x | x | 7.7µM* | x
O=C(CCn1cnc2ccccc21)N/N=C/C=C/c1ccccc1 | 6% | -17% | i | 0% | 2% | 1%
COCC(=O)Oc1cc(-c2ccc(C)cc2C)c(OC(=O)COC)c(-c2ccc(C)cc2C)c1 | -24% | 7.1µM* | i | u | x | u
CN1/C(=C\C(=O)c2ccco2)C(C)(C)c2ccccc21 | u | -31% | i | 10µM* | -19% | u
CCN=C1S/C(=C\c2ccc(O)c(OCC)c2)C(=O)N1CC | -18% | -50% | i | -24% | 5% | -15%
Cc1cc(C(=O)NCc2nnc3n2CCN(Cc2ccc(C)c(C)c2)CC3)c(C)o1 | x | x | i | x | x | x
CCc1ccc(/C=N/NC(=O)c2cc(-c3cccc([N+](=O)[O-])c3)n[nH]2)cc1 | 7.3µM* | -9% | i | 6.5µM* | -23% | u
COc1ccc(CC(=O)N2CCc3cc(OC)c(OC)cc3C2COc2cc(C)cc(C)c2)cc1OC (stereo not drawn) | x | -18% | i | x | 0% | 14µM*
CCOc1ccc(S(=O)(=O)Nc2cccc(Cl)c2)cc1 | u | -8% | i | -4%[9.24 µM] | -32% | -30%
CCC(C)NC(=O)CSc1nc2n[nH]c(C)c2c(=N)n1-c1cc(Cl)ccc1C (stereo not drawn) | x | -14% | u | x | -25% | u
CCC1CN(CCNC(=O)c2cscn2)Cc2cc(OC)ccc2O1 (stereo not drawn) | x | x | i | x | x | x
Cc1ccc2c(CN3CCCCC3)cc(=O)oc2c1C | 4% | -28% | i | 0% | 22% | -8%
O=S(=O)(c1ccc(NC(=S)NCc2cccnc2)cc1)N1CCCCC1 | u | -22% | u | 10µM* | x | u
O=C1NC[C@@H](Cc2cccc3ccccc23)N(CCc2cc(C(F)(F)F)cc(C(F)(F)F)c2)C1=O | 7% | -119% | x | 7% | u | 13µM*
